# PubChem BioAssay (Tox21)
# Inconclusive results are not listed. Values without a mark were called inactive. Activity calls are given as the source filed them. The call rests on the fitted dose curve; in most records, active means well fitted cell-killing curve with a large enough effect in the repeat runs; inconclusive means weak or mixed curves; inactive means flat fitted curve, though single readings scatter.
# Assay: qHTS assay to identify small molecule antagonists of the estrogen receptor beta (ER-beta) signaling pathway - cell viability counter screen (AID 1259382); further: nearly all actives have a fitted effect of over 55% in size
# Details: ER-beta-UAS-bla HEK293T viability, CellTiter-Glo luminescence, 16 h; series mostly up to 92.4 µM
# Source text: U.S. Tox21 Program National Center for Advancing Translational Sciences [NCATS] NIH Chemical Genomics Center [NCGC] U.S. Environmental Protection Agency [EPA] National Institutes of Environmental Health Sciences [NIEHS] National Toxicology Program [NTP] U.S. Food and Drug Administration [FDA] Tox21 Assay Overview: Estrogen receptor (ER), a nuclear hormone receptor, plays an important role in development, metabolic homeostasis and reproduction. Two subtypes of ER, ER-alpha and ER-beta, have similar expression patterns with some uniqueness in both types. Endocrine disrupting chemicals (EDCs) and their interactions with steroid hormone receptors like ER causes disruption of normal endocrine function. To identify the compounds that inhibit ER signaling, an ER-beta-UAS-bla GripTite cell line (Life Technologies, Madison, WI, USA) containing a beta-lactamase reporter gene under the control of an UAS response element was used to screen Tox21 10K compound library. The cytotoxicity of the Tox21 compound library against the ER-beta-bla cell line was tested in parallel by measuring the cell viability using CellTiter-Glo assay in the same wells.
# Tox21 Assay Protocol Summary: ER-beta-UAS-bla HEK293T cells were dispensed at 2,000 cells/4 uL of assay medium containing 2% charcoal stripped FBS per well into black wall/clear-bottom 1536-well plates using a Multidrop Combi (ThermoFisher Scientific, Waltham, MA) dispenser. After the assay plates were incubated at a 37C and 5% CO2 for 6 hr, 23 nL of compounds dissolved in DMSO, positive controls or DMSO only was transferred to the assay plate by a Pintool station (Kalypsys, San Diego, CA), followed by addition of 1 uL (1nM as final concentration) of 17-beta-estradiol (E2) in assay medium using a Flying Reagent Dispenser (FRD, Aurora Discovery, San Diego, CA). The plates were incubated at 37C and 5% CO2 for 16 hr. Then 1 uL of LiveBLAzer B/G FRET substrate was added using a Flying Reagent Dispenser, the plates were incubated at room temperature for 2 hours, and fluorescence intensity was measured by an Envision plate reader (PerkinElmer, Shelton, CT). For cell viability readout that measures cytotoxicity, 4 uL/well of CellTiter-Glo reagent was added into the assay plates using a FRD. After 30 min incubation at room temperature, the luminescence intensity in the plates was measured using a ViewLux (PerkinElmer) plate reader.
# On the % scale 0 is the no-effect control and ±100 the full control effect.
Structure (SMILES),outcome,"activity change, negative = cytotoxicity"
CCN1CC(CCN2CCOCC2)C(c2ccccc2)(c2ccccc2)C1=O (stereo not given),inactive,–
CC1=CC(=O)CC(C)(C)C1=O,inactive,–
CN(C)CC[C@@H](c1ccc(Cl)cc1)c1ccccn1,inactive,–
Cc1c(C(=O)NCCO)[n+](=O)c2ccccc2n1[O-],inactive,–
CCOC(=O)c1ccccc1O,inactive,–
CCCCCCCCCCCCCCCCOP(=O)([O-])OCC[N+](C)(C)C,inactive,–
FC(F)(F)C(F)(F)C(F)(F)C(F)(F)C(F)(F)C(F)(F)C(F)(F)C(F)(F)Br,inactive,–
COc1cc(N)c(Cl)cc1C(=O)NC1CCN(Cc2ccccc2)CC1,inactive,–
CCCCC(CC)COC(=O)COc1cc(Cl)c(Cl)cc1Cl (stereo not given),inactive,–
NC/C=C/C(=O)O,inactive,–
CC(C)c1ccccc1,inactive,–
NC(Cc1ccc(F)cc1)C(=O)O (stereo not given),–,1.79% [at 8.39 µM]
C[C@]12CCC(=O)C=C1CC[C@@H]1[C@@H]2CC[C@@]2(C)[C@H]1CC[C@]2(O)C(=O)CO,inactive,–
Nc1cccc(S(=O)(=O)O)c1,inactive,–
COc1ccc(S(=O)(=O)Nc2nnc(CC(C)C)s2)cc1,inactive,–
CN1CCN(c2c(F)cc3c(=O)c(C(=O)O)cn(CCF)c3c2F)CC1,inactive,–
Cc1cccc(C)c1NC(=O)CN1CCCCCC1,inactive,–
CCCCCCCCCC#N,inactive,–
COC(=O)/C=C(/C)N,inactive,–
CC(=O)N[C@@H](CC(C)C)C(=O)O,inactive,–

Structure (SMILES),outcome,"activity change, negative = cytotoxicity"
NCCCN1CCN(CCCN)CC1,inactive,–
O=C1N(c2ccccc2)c2ccccc2C1(Cc1ccncc1)Cc1ccncc1,inactive,–
OCCN1CCN(CCO)CC1,inactive,–
CCOc1ccc(NC(N)=O)cc1,inactive,–
COc1cc2c(cc1N)oc1ccccc12,inactive,–
O=Cc1ccc(F)c(Br)c1,inactive,–
CCCCCCn1c(=O)c2c(ncn2C)n(C)c1=O,inactive,–
CC/C=C\CCOC(=O)C(C)C,inactive,–
CC(C)(C)c1ccc(OC(=O)c2ccccc2O)cc1,inactive,–
O=C1C=CC(=O)O1,inactive,–
CCCC1CCC(=O)O1 (stereo not given),inactive,–
COC(=O)N[C@H](C(=O)N[C@@H](Cc1ccccc1)[C@@H](O)CN(Cc1ccc(-c2ccccn2)cc1)NC(=O)[C@@H](NC(=O)OC)C(C)(C)C)C(C)(C)C,inactive,–
N#Cc1ccc(C(c2ccc(C#N)cc2)n2cncn2)cc1,inactive,–
CCOC(=O)C(Br)c1ccccc1 (stereo not given),inactive,–
COc1ccccc1OCC(O)COC(N)=O (stereo not given),inactive,–
C=C(C)C(=O)OCCOP(=O)(O)O,inactive,–
CC(C)Nc1nc(N)nc(Cl)n1,inactive,–
OCC(CBr)(CBr)CBr,inactive,–
Oc1ccccc1C=NCc1ccccc1,inactive,–
C=Cc1ccccc1,inactive,–
